Laboratory results taken from a collection of fitness landscapes (doi:10.1016/j.celrep.2020.107928).
Over roughly 81,000 sequences, “one-hybrid fitness for binding parS DNA” has its median near -0.17; the highest 2% begin near 0.51. Only a selection was taken, and the highest values are over-represented in it overall.

B1: Caulobacter ParB omega fusion; a variant is named by its letters at X, in order, B8GW30 (parent)
chain: MESVVVGEPGMSEGRRGLGRGLSALLGEVDAAPAQAPGEQLGGSREAPIEILQRNPDQPRRTFREEDLEDLSNSIREKGVLQPILVRPSPDTAGEYQIVAGERAWRAAQRAGLKTVPIMVRELDDLAVLEIGIIENVQRADLNVLEEALSYKVLMEKFERTQENIAQTIGKSXSHVANXMRLLXLPDEVQSYLVSGELTAXHARAIAAAADPVALAKQIIEGGLSVRETEALARKAPNLSAGKSKGGRPPRVKDTDTQALESDLSSVLGLDVSIDHRGSTGTLTITYATLEQLDDLCNRLTRGI

Variants of: B1
Assay: one-hybrid fitness for binding parS DNA (scaled: cognate 1, non-cognate 0); higher = stronger binding
Settings: with parS DNA site
Procedure, shortened: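 Selection: bacterial one-hybrid in E. coli USO, HIS3 reporter with the site 19 bp from the promoter, 48 hours at 37°C on M9-minus-histidine plus 0.1 mM IPTG and 5 mM 3-AT. Libraries were Caulobacter ParB with four randomised specificity codons, sequenced on Illumina before and after selection. Fitness is the rescaled log change in variant-to-wild-type read ratio, anchored to the cognate and non-cognate sites.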

Variant	one-hybrid fitness for binding parS DNA
YVVN	≤ 0.2
HTHM	≤ 0.2
APRT	≤ 0.2
VFSS	≤ 0.2
NMCG	≤ 0.2
TSPA	≤ 0.2
VQAC	≤ 0.2
NLYH	≤ 0.2
RYIT	0.628
RYPT	0.403
RYIF	≤ 0.2
VSVG	≤ 0.2
ATKL	≤ 0.2
LWCV	≤ 0.2
TMIC	≤ 0.2
RQNA	0.613
RQDA	0.546
GTRS	≤ 0.2
WREM	≤ 0.2
KDAT	≤ 0.2
KNTT	≤ 0.2
RWKK	≤ 0.2
RWVM	0.27
RWVC	0.544
RWVD	≤ 0.2
RWKC	0.896

Variant	one-hybrid fitness for binding parS DNA
RWKF	0.288
LFFG	≤ 0.2
RIFH	0.213
RIFC	0.96
RIAC	0.973
RIAF	0.213
RIAK	≤ 0.2
RIFN	0.438
HAMK	≤ 0.2
NSMR	≤ 0.2
HTHL	≤ 0.2
RWMM	≤ 0.2
RWMS	0.788
RWMH	≤ 0.2
RWMK	≤ 0.2
RWMT	0.556
RWMP	≤ 0.2
RWMD	≤ 0.2
RWMR	≤ 0.2
RWMG	0.671
RWMC	0.628
RWMN	0.211
RWMQ	≤ 0.2
FGNS	≤ 0.2
ACYG	≤ 0.2
CHPN	≤ 0.2

Variant	one-hybrid fitness for binding parS DNA
SMHF	≤ 0.2
RWKN	0.421
RWVK	≤ 0.2
RWKG	0.901
RWVG	0.584
RWVR	≤ 0.2
RWKD	≤ 0.2
DTHI	≤ 0.2
EYGF	≤ 0.2
AERY	≤ 0.2
KENP	≤ 0.2
FRDG	≤ 0.2
HAQD	≤ 0.2
RGTF	≤ 0.2
RGTS	0.863
RGTN	0.25
RGTM	≤ 0.2
RGTP	≤ 0.2
RGTH	≤ 0.2
RGTR	≤ 0.2
RGTT	0.624
RGTC	0.695
RGTD	≤ 0.2
RGTK	≤ 0.2
RGTG	0.78
TYYF	≤ 0.2

Variant	one-hybrid fitness for binding parS DNA
PKPC	≤ 0.2
QSEI	≤ 0.2
CPAM	≤ 0.2
QILY	≤ 0.2
QADE	≤ 0.2
CSLA	≤ 0.2
RAKM	0.448
RAKC	0.91
RAVN	0.388
RAKR	≤ 0.2
RAVC	0.851
RAVP	≤ 0.2
CAPG	≤ 0.2
TVAL	≤ 0.2
SDKW	≤ 0.2
FVSL	≤ 0.2
KQRR	≤ 0.2
IVGT	≤ 0.2
LIKM	≤ 0.2
INCG	≤ 0.2
RTVK	≤ 0.2
RTKT	0.74
RTKP	≤ 0.2
RTVT	0.879
RTKQ	≤ 0.2
RTVQ	≤ 0.2

Variant	one-hybrid fitness for binding parS DNA
SPTS	≤ 0.2
AAYI	≤ 0.2
AFVR	≤ 0.2
SQAR	≤ 0.2
QSAW	≤ 0.2
NFVC	≤ 0.2
RFVC	0.753
RFKC	0.991
DFKC	≤ 0.2
NFKC	≤ 0.2
DFVC	≤ 0.2
ARWW	0.23
ICDS	≤ 0.2
HSSC	≤ 0.2
IVSG	0.263
STPM	≤ 0.2
SILY	≤ 0.2
RTAT	0.918
RTAR	≤ 0.2
RTFT	0.911
RTFQ	0.26
RTAQ	≤ 0.2
RTFM	0.334
EICA	≤ 0.2
RNHW	≤ 0.2
GQRT	≤ 0.2

Variant	one-hybrid fitness for binding parS DNA
LGMH	≤ 0.2
QVAS	≤ 0.2
RMAA	0.59
RGFA	0.215
RMFA	0.61
REAA	≤ 0.2
RNAA	0.456
NNVS	≤ 0.2
HPRW	≤ 0.2
RKGE	≤ 0.2
RIWP	0.223
RIHS	0.97
RILS	1.04
RIHN	0.463
RIRD	≤ 0.2
RIRS	0.874
RIWD	≤ 0.2
RILP	≤ 0.2
RIRP	≤ 0.2
RIHD	≤ 0.2
RIWS	1.05
RILH	≤ 0.2
YILC	≤ 0.2
